Measured values reported in PubChem BioAssay AID1159580 (chemical genetic matrix, 2015).
Values joined by “and” are separate entries in the source; they are usually repeats but may differ in a detail not shown here. Equal values may be shown once. The campaign covered roughly 5,500 compounds. About 2,000 (36%) were called active. Roughly 18% stayed inconclusive and do not appear here. No stated cut-off is given here; in the data, active means normalized growth mostly below about 0.91 (no sharp cut-off); inconclusive means no clear call, values can overlap the other calls; inactive means mostly above about 0.92. The list shows a part of the results.

Assay: chemical genetic growth profiling, strain panel (AID 1159580);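 further: tested at 20 µM; growth read once vehicle control cultures reached saturation at 30 °C; 1 = growth at the plate median or of vehicle wells; lower values mean less growth of the strain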
Settings: S. cerevisiae deletion strains, growth OD

Measured: normalized growth

O=c1ccc2cc(O[C@@H]3O[C@H](CO)[C@@H](O)[C@H](O)[C@H]3O)c(O)cc2o1
inactive: locus YAL013W, strain DEP1, active compounds read low 1.04 | locus YAL021C, strain ccr4, active compounds read low 0.991 | locus YAL026C, strain drs2, active compounds read low 0.997 | locus YAL030W, strain snc1, active compounds read low 0.971 | locus YBL061C, strain skt5, active compounds read low 0.972 | locus YBR009C, strain hhf1, active compounds read low 1.01 | locus YBR021W, strain FUR4, active compounds read low 1.06 | locus YBR023C, strain chs3, active compounds read low 0.983 | locus YBR171W, strain sec66, active compounds read low 0.956 | locus YBR229C, strain ROT2, active compounds read low 1.02 | locus YBR231C, strain swc5, active compounds read low 0.982 | locus YBR279W, strain paf1, active compounds read low 0.988 | locus YCL011C, strain gbp2, active compounds read low 0.99 | locus YCL016C, strain dcc1, active compounds read low 0.999 | locus YCL029C, strain bik1, active compounds read low 0.998 | locus YCL061C, strain MRC1, active compounds read low 0.983 | locus YCL069W, strain vba3, active compounds read low 0.977 | locus YCR088W, strain abp1, active compounds read low 0.978 | locus YDL005C, strain med2, active compounds read low 0.958 | locus YDL035C, strain GPR1, active compounds read low 1.04 | locus YDL040C, strain nat1, active compounds read low 0.976 | locus YDL074C, strain BRE1, active compounds read low 1.02 | locus YDL101C, strain DUN1, active compounds read low 1.01 | locus YDL134C, strain PPH21, active compounds read low 1.02 | locus YDL185W, strain tfp1, active compounds read low 1 | locus YDL192W, strain arf1, active compounds read low 0.991 | locus YDR001C, strain nth1, active compounds read low 0.987 | locus YDR069C, strain doa4, active compounds read low 0.977 | locus YDR101C, strain arx1, active compounds read low 0.995 | locus YDR137W, strain rgp1, active compounds read low 1 | locus YDR159W, strain sac3, active compounds read low 0.978 | locus YDR162C, strain NBP2, active compounds read low 1.04 | locus YDR195W, strain ref2 0.875 | locus YDR297W, strain sur2, active compounds read low 0.988 | locus YDR318W, strain mcm21, active compounds read low 0.999 | locus YDR334W, strain swr1, active compounds read low 0.982 | locus YDR335W, strain msn5, active compounds read low 0.995 | locus YDR388W, active compounds read low 0.986 | locus YDR392W, strain spt3, active compounds read low 1.02 | locus YDR502C, strain sam2, active compounds read low 0.993 | locus YEL003W, strain gim4, active compounds read low 0.986 | locus YEL037C, strain rad23, active compounds read low 0.982 | locus YEL061C, strain CIN8 (second series), active compounds read low 0.974 | locus YEL061C, strain CIN8, active compounds read low 1.01 | locus YER015W, strain faa2, active compounds read low 0.992 | locus YER016W, strain bim1, active compounds read low 0.983 | locus YER110C, active compounds read low 0.99 | locus YER111C, strain swi4, active compounds read low 0.961 | locus YER155C, strain BEM2 (second series), active compounds read low 0.927 | locus YER155C, strain BEM2, active compounds read low 1 | locus YER167W, strain BCK2, active compounds read low 1.02 | locus YFR010W, strain ubp6, active compounds read low 0.974 | locus YGL078C, strain dbp3, active compounds read low 0.997 | locus YGL086W, strain mad1, active compounds read low 0.979 | locus YGL167C, strain pmr1, active compounds read low 0.964 | locus YGL173C, strain kem1, active compounds read low 0.977 | locus YGL227W, strain vid30, active compounds read low 0.981 | locus YGL240W, strain doc1, active compounds read low 0.981 | locus YGL248W, strain PDE1, active compounds read low 1.03 | locus YGL253W, strain hxk2, active compounds read low 0.994 | locus YGR135W, strain pre9, active compounds read low 0.995 | locus YGR252W, strain gcn5, active compounds read low 0.997 | locus YHR013C, strain ard1, active compounds read low 0.963 | locus YHR027C, strain rpn1, active compounds read low 0.978 | locus YHR030C, strain SLT2, active compounds read low 1.01 and 1.03 | locus YHR079C, strain IRE1 (second series), active compounds read low 0.99 | locus YHR079C, strain IRE1, active compounds read low 1.02 | locus YHR094C, strain hxt1, active compounds read low 0.995 | locus YHR129C, strain ARP1, active compounds read low 1.02 | locus YHR142W, strain chs7, active compounds read low 0.982 | locus YHR200W, strain rpn10, active compounds read low 0.999 | locus YIL066C, strain RNR3, active compounds read low 1.05 | locus YIL073C, strain SPO22, active compounds read low 1.02 | locus YIL125W, strain kgd1, active compounds read low 0.995 | locus YIR030C, strain dcg1, active compounds read low 0.986 | locus YJL092W, strain hpr5, active compounds read low 0.994 | locus YJL095W, strain BCK1 (second series), active compounds read low 0.973 | locus YJL095W, strain BCK1, active compounds read low 1.01 and 1.02 | locus YJL115W, strain asf1, active compounds read low 0.971 | locus YJL129C, strain trk1, active compounds read low 0.993 | locus YJL134W, strain LCB3, active compounds read low 1.01 | locus YJL154C, strain vps35, active compounds read low 0.98 | locus YJL164C, strain tpk1, active compounds read low 0.991 | locus YJL166W, strain qcr8, active compounds read low 0.962 | locus YJL168C, strain set2, active compounds read low 0.987 | locus YJL187C, strain SWE1 (second series), active compounds read low 1.01 | locus YJR043C, strain POL32, active compounds read low 1.04 | locus YJR066W, strain TOR1, active compounds read low 0.954 | locus YKL009W, strain mrt4, active compounds read low 0.978 | locus YKL068W, active compounds read low 1 | locus YKL085W, strain MDH1 (second series), active compounds read low 0.996 | locus YKL085W, strain MDH1, active compounds read low 0.996 | locus YKL160W, strain elf1, active compounds read low 0.992 | locus YKR001C, strain vps1, active compounds read low 0.983 | locus YKR026C, strain gcn3, active compounds read low 0.964 | locus YKR091W, strain srl3, active compounds read low 0.971 | locus YLL001W, strain dnm1, active compounds read low 0.962 | locus YLL026W, active compounds read low 0.988 | locus YLL041C, strain sdh2, active compounds read low 0.971 | locus YLR027C, strain aat2, active compounds read low 0.983 | locus YLR039C, strain RIC1, active compounds read low 1.03 | locus YLR058C, strain SHM2, active compounds read low 1.02 | locus YLR102C, strain apc9, active compounds read low 1 | locus YLR113W, strain HOG1, active compounds read low 1.01 | locus YLR221C, strain rsa3, active compounds read low 1.03 | locus YLR258W, strain gsy2, active compounds read low 0.973 | locus YLR262C, strain YPT6 (second series), active compounds read low 0.955 | locus YLR262C, strain YPT6, active compounds read low 1.08 | locus YLR268W, strain sec22, active compounds read low 0.989 | locus YLR320W, strain mms22, active compounds read low 0.984 | locus YLR330W, strain CHS5, active compounds read low 1.02 | locus YLR342W, strain FKS1 (second series), active compounds read low 1.03 | locus YLR342W, strain FKS1, active compounds read low 0.973 | locus YLR357W, strain rsc2, active compounds read low 0.96 | locus YLR370C, strain arc18, active compounds read low 0.989 | locus YLR371W, strain rom2, active compounds read low 0.993 | locus YLR384C, strain iki3, active compounds read low 0.97 | locus YLR418C, strain cdc73, active compounds read low 1.03 | locus YML016C, strain PPZ1, active compounds read low 1.02 | locus YML032C, strain rad52, active compounds read low 1.01 | locus YML120C, strain ndi1, active compounds read low 0.978 | locus YML124C, strain tub3, active compounds read low 0.991 | locus YMR058W, strain fet3, active compounds read low 0.978 | locus YMR078C, strain ctf18, active compounds read low 0.99 | locus YMR125W, strain sto1, active compounds read low 0.97 | locus YMR129W, active compounds read low 0.991 | locus YMR205C, strain PFK2, active compounds read low 0.962 | locus YMR223W, strain ubp8, active compounds read low 0.99 | locus YMR231W, strain pep5, active compounds read low 0.971 | locus YMR307W, strain GAS1, active compounds read low 1.09 | locus YNL067W, strain RPL9B, active compounds read low 1.01 | locus YNL071W, strain lat1, active compounds read low 0.993 | locus YNL128W, strain TEP1, active compounds read low 1.03 | locus YNL183C, strain NPR1, active compounds read low 0.962 | locus YNL209W, strain ssb2, active compounds read low 0.993 | locus YNL233W, strain BNI4, active compounds read low 1.01 | locus YNL248C, strain rpa49, active compounds read low 1.01 | locus YNL250W, strain rad50, active compounds read low 1.02 | locus YNL271C, strain bni1, active compounds read low 0.993 | locus YNL298W, strain CLA4, active compounds read low 0.985 | locus YNL307C, strain MCK1, active compounds read low 1 | locus YNL322C, strain KRE1 (second series), active compounds read low 0.947 | locus YNR049C, strain mso1, active compounds read low 0.973 | locus YNR052C, strain pop2, active compounds read low 0.994 | locus YOL012C, strain htz1 0.76 | locus YOL147C, strain pex11, active compounds read low 0.996 | locus YOR001W, strain rrp6, active compounds read low 0.987 | locus YOR061W, strain CKA2, active compounds read low 1.02 | locus YOR069W, strain VPS5, active compounds read low 1.01 | locus YOR070C, strain gyp1, active compounds read low 0.981 | locus YOR080W, strain dia2, active compounds read low 0.948 | locus YOR083W, strain WHI5, active compounds read low 0.981 | locus YOR106W, strain vam3, active compounds read low 0.97 | locus YOR136W, strain idh2, active compounds read low 0.991 | locus YOR144C, strain elg1, active compounds read low 0.999 | locus YOR184W, strain ser1, active compounds read low 0.997 | locus YOR231W, strain MKK1, active compounds read low 1.04 | locus YOR265W, strain rbl2, active compounds read low 0.984 | locus YOR270C, strain vph1, active compounds read low 1 | locus YOR290C, strain snf2, active compounds read low 1 | locus YOR316C, strain cot1, active compounds read low 0.991 | locus YPL051W, strain arl3, active compounds read low 0.99 | locus YPL078C, strain atp4, active compounds read low 0.962 | locus YPL106C, strain sse1, active compounds read low 0.962 | locus YPL240C, strain hsp82, active compounds read low 0.968 | locus YPL241C, strain CIN2, active compounds read low 1.01 | locus YPL256C, strain CLN2, active compounds read low 1.02 | locus YPR119W, strain clb2, active compounds read low 0.99 | locus YPR141C, strain kar3, active compounds read low 0.996 | locus YPR163C, strain tif3, active compounds read low 0.987 | locus YPR167C, strain met16, active compounds read low 0.986 | strain wtn01, active compounds read low 0.997
